PubChem BioAssay (EPA / NIEHS)
Results filed as inconclusive are left out. Activity calls are given as the source filed them. Rule for the calls: active = hit-call score of the fitted dose curve at least 0.9, where 1 is the maximum; inconclusive = response in the unintended direction; inactive = score below 0.9.

What was measured:
[1] = target: human Vascular Endothelial Growth Factor Receptor 1 (VEGFR1), FLT1 (gene 2321) (UniProt P17948); assay: NVS_ENZ_hVEGFR1: NovaScreen (NVS) Enzymatic Assay for human Vascular Endothelial Growth Factor Receptor 1 (VEGFR1) (AID 2283226)
Chain of human Vascular Endothelial Growth Factor Receptor 1 (VEGFR1), FLT1 (gene 2321) (P17948 whole entry, looked up): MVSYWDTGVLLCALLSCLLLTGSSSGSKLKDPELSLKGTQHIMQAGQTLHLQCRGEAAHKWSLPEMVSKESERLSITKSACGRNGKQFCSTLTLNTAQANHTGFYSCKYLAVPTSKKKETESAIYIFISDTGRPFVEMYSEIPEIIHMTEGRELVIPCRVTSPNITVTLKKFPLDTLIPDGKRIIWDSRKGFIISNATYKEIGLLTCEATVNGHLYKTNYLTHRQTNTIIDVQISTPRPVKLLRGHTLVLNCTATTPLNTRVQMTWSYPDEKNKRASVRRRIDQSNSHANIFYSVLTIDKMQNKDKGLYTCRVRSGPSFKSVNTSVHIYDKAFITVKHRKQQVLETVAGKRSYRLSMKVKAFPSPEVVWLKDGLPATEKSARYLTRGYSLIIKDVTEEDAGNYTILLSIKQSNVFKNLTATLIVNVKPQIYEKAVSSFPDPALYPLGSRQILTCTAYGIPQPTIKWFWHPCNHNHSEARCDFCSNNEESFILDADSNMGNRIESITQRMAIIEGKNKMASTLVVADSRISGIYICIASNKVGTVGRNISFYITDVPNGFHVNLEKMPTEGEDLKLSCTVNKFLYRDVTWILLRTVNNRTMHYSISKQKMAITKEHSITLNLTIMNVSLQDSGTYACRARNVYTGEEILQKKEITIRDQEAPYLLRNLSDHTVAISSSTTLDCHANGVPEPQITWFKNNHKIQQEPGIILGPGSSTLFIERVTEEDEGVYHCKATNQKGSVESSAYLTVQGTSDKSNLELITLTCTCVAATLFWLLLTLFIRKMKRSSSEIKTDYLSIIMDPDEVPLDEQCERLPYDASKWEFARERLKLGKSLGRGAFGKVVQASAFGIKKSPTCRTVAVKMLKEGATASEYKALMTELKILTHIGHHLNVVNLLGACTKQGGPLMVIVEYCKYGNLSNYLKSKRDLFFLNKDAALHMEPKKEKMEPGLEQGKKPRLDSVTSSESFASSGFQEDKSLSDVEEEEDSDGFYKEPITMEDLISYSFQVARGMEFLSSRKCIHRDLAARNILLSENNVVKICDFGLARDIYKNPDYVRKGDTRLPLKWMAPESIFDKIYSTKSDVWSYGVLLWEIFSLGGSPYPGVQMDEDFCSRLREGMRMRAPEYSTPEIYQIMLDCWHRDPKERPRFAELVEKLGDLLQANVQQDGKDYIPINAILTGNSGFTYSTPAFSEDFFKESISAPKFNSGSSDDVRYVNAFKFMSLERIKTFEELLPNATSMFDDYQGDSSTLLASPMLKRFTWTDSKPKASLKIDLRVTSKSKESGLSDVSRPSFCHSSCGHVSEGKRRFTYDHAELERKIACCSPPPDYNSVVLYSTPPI
Method in brief: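 Kinase activity of recombinant human VEGFR1 was read by fluorescence after electrophoretic separation of product from substrate, 1 h post-dosing; initial duplicate single-point testing at 25 uM, followed by concentration-series follow-up, with DMSO as baseline.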

[2] = target: human SRC Proto-Oncogene, Non-receptor Tyrosine Kinase (SRC), SRC (gene 6714) (UniProt P12931); assay: NVS_ENZ_hSRC: NovaScreen (NVS) Enzymatic Assay for human SRC Proto-Oncogene, Non-receptor Tyrosine Kinase (SRC) (AID 2283223)
Chain of human SRC Proto-Oncogene, Non-receptor Tyrosine Kinase (SRC), SRC (gene 6714) (P12931 whole entry, looked up): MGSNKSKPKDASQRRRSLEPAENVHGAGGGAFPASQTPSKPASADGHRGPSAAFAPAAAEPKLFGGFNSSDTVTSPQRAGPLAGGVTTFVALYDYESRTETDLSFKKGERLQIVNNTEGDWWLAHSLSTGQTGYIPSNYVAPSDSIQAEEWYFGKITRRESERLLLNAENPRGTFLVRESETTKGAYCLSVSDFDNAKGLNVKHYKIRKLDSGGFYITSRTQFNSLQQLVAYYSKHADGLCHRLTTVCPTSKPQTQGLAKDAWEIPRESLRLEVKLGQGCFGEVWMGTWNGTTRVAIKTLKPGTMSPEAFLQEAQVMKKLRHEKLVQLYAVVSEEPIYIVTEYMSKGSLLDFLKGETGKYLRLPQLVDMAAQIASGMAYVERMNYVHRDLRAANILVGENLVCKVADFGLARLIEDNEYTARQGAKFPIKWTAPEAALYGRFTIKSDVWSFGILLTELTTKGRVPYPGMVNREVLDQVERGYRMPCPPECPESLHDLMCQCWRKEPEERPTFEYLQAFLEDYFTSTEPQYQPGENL
Method in brief: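 Compounds passing 30% inhibition at 25 uM (duplicate) were titrated to a top concentration of 50 uM. Enzyme activity read by fluorescence with mobility-shift substrate/product separation after 1 h; DMSO baseline.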

[3] = target: human Tropomyosin Receptor Kinase A (TRKA), NTRK1 (gene 4914) (UniProt P04629); assay: NVS_ENZ_hTrkA: NovaScreen (NVS) Enzymatic Assay for human Tropomyosin Receptor Kinase A (TRKA) (AID 2283224)
Chain of human Tropomyosin Receptor Kinase A (TRKA), NTRK1 (gene 4914) (P04629 whole entry, looked up): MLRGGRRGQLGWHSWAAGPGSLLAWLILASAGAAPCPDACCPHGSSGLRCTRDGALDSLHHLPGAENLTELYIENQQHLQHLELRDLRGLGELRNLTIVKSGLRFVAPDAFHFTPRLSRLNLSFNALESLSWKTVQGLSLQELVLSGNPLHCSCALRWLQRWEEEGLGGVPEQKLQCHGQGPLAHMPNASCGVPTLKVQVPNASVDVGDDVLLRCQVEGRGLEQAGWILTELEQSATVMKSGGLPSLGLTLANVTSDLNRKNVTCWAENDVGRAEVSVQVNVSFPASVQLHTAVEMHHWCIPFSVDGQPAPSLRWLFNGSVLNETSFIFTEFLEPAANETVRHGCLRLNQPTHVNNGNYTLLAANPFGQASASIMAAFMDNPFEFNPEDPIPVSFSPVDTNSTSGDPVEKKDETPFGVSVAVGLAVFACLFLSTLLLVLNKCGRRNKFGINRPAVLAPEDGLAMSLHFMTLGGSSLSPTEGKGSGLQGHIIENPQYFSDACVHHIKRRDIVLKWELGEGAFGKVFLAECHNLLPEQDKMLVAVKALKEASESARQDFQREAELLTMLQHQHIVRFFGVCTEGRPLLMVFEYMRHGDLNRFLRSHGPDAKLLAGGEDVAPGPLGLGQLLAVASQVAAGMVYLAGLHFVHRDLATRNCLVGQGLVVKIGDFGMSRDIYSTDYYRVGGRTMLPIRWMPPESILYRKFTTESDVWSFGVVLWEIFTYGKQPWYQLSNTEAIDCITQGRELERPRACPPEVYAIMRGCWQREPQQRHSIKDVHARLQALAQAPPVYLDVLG
Method in brief: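 Compounds were screened at 25 uM in duplicate, then concentration series to a 50 uM top for those meeting threshold (e.g. 30% inhibition). Enzyme was recombinant human TrkA, incubated 1 h. Product formation was quantified by fluorescence after mobility-shift separation.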

[4] = target: human Protein Tyrosine Phosphatase Non-receptor Type 6 (PTPN6), PTPN6 (gene 5777) (UniProt P29350); assay: NVS_ENZ_hPTPN6: NovaScreen (NVS) Enzymatic Assay for human Protein Tyrosine Phosphatase Non-receptor Type 6 (PTPN6) (AID 2283210)
Chain of human Protein Tyrosine Phosphatase Non-receptor Type 6 (PTPN6), PTPN6 (gene 5777) (P29350 whole entry, looked up): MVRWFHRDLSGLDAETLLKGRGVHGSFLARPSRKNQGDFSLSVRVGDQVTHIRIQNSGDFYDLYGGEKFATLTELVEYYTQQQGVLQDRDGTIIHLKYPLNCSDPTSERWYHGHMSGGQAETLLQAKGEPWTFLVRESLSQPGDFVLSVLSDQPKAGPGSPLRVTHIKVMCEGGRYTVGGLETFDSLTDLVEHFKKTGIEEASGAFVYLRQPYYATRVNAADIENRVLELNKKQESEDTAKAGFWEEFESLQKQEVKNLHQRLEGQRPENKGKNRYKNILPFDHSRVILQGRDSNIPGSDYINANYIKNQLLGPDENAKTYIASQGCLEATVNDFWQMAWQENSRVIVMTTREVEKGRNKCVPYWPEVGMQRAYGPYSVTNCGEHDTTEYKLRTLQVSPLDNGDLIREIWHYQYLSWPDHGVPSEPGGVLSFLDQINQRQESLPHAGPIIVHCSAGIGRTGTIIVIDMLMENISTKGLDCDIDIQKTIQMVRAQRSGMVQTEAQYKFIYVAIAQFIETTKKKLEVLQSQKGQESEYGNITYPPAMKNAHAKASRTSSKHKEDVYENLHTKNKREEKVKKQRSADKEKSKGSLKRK
Method in brief: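 Recombinant human PTPN6 from SF9 cells, enzyme activity followed by fluorescence after mobility-shift separation of substrate and product at 1.33 h. Chemicals first tested at a single 25 uM in duplicate, then confirmed across concentration series; loss of signal relative to DMSO.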

[5] = target: human Protein Tyrosine Phosphatase Receptor Type B (PTPRB), PTPRB (gene 5787) (UniProt P23467); assay: NVS_ENZ_hPTPRB: NovaScreen (NVS) Enzymatic Assay for human Protein Tyrosine Phosphatase Receptor Type B (PTPRB) (AID 2283211)
Method in brief: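 Recombinant human PTPRB with a fluorescent substrate, product separated by electrophoretic mobility shift; read 1 h after dosing. Primary screen in duplicate at 25 uM; actives then retested in concentration series; loss of signal versus DMSO.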

[6] = target: human Protein Tyrosine Phosphatase Receptor Type F (PTPRF), PTPRF (gene 5792) (UniProt P10586); assay: NVS_ENZ_hPTPRF: NovaScreen (NVS) Enzymatic Assay for human Protein Tyrosine Phosphatase Receptor Type F (PTPRF) (AID 2283213)
Method in brief: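 Cell-free fluorescence enzyme assay with recombinant protein and substrate; product separated by electrophoretic mobility shift. Read 1 h after dosing, single 25 uM duplicate screen, then concentration-response up to 50 uM; loss of signal vs DMSO.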

[7] = target: human Protein Tyrosine Phosphatase Receptor Type M (PTPRM), PTPRM (gene 5797) (UniProt P28827); assay: NVS_ENZ_hPTPRM: NovaScreen (NVS) Enzymatic Assay for human Protein Tyrosine Phosphatase Receptor Type M (PTPRM) (AID 2283215)
Procedure: NVS_ENZ_hPTPRM is a biochemical, single-readout assay that uses extracted gene-proteins in a cell-free assay. Measurements were taken 1.33 hours after chemical dosing in a 384-well plate.NVS_ENZ_hPTPRM is one of one assay component(s) measured or calculated from the NVS_ENZ_hPTPRM assay. It is designed to make measurements of enzyme activity, a form of enzyme reporter, as detected with fluorescence intensity signals by Fluorescence and electrophoretic mobility shift technology.Data from the assay component NVS_ENZ_hPTPRM was analyzed into 1 assay endpoint. This assay endpoint, NVS_ENZ_hPTPRM, was analyzed in the positive analysis fitting direction relative to DMSO as the negative control and baseline of activity. Using a type of enzyme reporter, loss-of-signal activity can be used to understand changes in the enzymatic activity as they relate to the gene PTPRM. Furthermore, this assay endpoint can be referred to as a primary readout, because this assay has produced multiple assay endpoints where this one serves a enzymatic activity function. To generalize the intended target to other relatable targets, this assay endpoint is annotated to the phosphatase intended target family, where the subfamily is receptor tyrosine phosphatase. […]

[8] = target: human Sirtuin 2 (SIRT2), SIRT2 (gene 22933) (UniProt Q8IXJ6); assay: NVS_ENZ_hSIRT2: NovaScreen (NVS) Enzymatic Assay for human Sirtuin 2 (SIRT2) (AID 2283217)
Chain of human Sirtuin 2 (SIRT2), SIRT2 (gene 22933) (Q8IXJ6 whole entry, looked up): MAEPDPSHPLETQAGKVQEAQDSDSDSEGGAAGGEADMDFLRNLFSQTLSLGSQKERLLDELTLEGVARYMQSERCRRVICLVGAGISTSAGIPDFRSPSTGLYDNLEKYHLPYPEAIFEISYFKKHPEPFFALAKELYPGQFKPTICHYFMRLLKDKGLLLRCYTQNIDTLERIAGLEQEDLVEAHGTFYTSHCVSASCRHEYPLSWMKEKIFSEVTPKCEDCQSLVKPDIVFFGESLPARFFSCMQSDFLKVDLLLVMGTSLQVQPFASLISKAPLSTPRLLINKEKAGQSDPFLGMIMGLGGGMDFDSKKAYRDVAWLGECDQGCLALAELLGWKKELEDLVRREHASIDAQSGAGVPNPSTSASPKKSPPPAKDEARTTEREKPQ
Method in brief: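 Single-point duplicate screen at 25 uM, then concentration-response (max 50 uM) for chemicals passing threshold. Enzyme activity of recombinant human SIRT2 measured after 1 hr by fluorescence with mobility-shift separation of product; DMSO baseline.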

[9] = target: human Sirtuin 1 (SIRT1), SIRT1 (gene 23411) (UniProt Q96EB6); assay: NVS_ENZ_hSIRT1: NovaScreen (NVS) Enzymatic Assay for human Sirtuin 1 (SIRT1) (AID 2283219)
Chain of human Sirtuin 1 (SIRT1), SIRT1 (gene 23411) (Q96EB6 whole entry, looked up): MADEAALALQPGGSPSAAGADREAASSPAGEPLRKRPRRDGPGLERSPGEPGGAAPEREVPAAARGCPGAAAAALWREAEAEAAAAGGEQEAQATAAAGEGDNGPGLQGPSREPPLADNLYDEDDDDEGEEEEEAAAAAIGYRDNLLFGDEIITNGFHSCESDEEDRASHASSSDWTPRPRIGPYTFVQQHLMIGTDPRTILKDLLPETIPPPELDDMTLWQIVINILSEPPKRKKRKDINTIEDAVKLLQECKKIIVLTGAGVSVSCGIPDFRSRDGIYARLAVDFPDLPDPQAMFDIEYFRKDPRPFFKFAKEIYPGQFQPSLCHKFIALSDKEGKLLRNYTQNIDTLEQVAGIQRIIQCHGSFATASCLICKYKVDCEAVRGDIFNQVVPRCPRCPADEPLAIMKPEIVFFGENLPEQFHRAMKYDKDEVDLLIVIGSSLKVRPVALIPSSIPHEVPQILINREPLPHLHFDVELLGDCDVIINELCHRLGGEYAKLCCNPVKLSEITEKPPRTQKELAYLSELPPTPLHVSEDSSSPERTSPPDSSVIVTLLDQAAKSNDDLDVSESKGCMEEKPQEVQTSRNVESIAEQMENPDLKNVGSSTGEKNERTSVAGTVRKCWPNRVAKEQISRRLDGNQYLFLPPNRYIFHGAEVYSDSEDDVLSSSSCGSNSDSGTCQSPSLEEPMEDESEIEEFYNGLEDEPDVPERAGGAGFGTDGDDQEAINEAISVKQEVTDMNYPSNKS
Method in brief: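 Cell-free recombinant SIRT1 with a fluorescent substrate; substrate and product separated by electrophoretic mobility shift and read by fluorescence intensity, 1 h after dosing. Primary screen at 25 uM in duplicate; hits re-run in concentration-response up to 50 uM, relative to DMSO.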

[10] = target: human Sirtuin 3 (SIRT3), SIRT3 (gene 23410) (UniProt Q9NTG7); assay: NVS_ENZ_hSIRT3: NovaScreen (NVS) Enzymatic Assay for human Sirtuin 3 (SIRT3) (AID 2283222)
Chain of human Sirtuin 3 (SIRT3), SIRT3 (gene 23410) (Q9NTG7 whole entry, looked up): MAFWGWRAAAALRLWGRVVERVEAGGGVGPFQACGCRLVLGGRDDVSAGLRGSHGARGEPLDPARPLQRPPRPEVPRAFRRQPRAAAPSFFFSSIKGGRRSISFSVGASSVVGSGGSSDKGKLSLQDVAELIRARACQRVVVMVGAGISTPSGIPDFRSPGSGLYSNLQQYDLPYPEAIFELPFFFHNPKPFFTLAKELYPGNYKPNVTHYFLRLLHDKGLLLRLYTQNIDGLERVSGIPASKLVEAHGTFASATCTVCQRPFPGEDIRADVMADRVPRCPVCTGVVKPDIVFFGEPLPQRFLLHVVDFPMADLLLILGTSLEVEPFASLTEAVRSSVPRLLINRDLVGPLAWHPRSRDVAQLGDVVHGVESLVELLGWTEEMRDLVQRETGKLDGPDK
Method in brief: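 Cell-free enzyme assay with recombinant protein and fluorescent substrate, product separated by electrophoretic mobility shift; read 1 hour after dosing. Screened in duplicate at 25 uM, then singleton concentration-response up to 50 uM; loss of signal versus DMSO.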

## CC(=O)Nc1ccc(O)cc1
[1]
  outcome: inactive

## Cc1[nH]nc2c1N=C(c1ccccc1Cl)c1cc([N+](=O)[O-])ccc1N2
[2]
  AC50: 23.1 µM (active)
[3]
  AC50: 17.9 µM (active)
[1]
  AC50: 0.0098 µM (active)

## CCCCCCCCCCCCOS(=O)(=O)O
[4]
  AC50: 25 µM (active)
[5]
  AC50: 7.45 µM (active)
[6]
  outcome: inactive
[7]
  AC50: 25 µM (active)
[8]
  AC50: 25 µM (active)
[9]
  outcome: inactive
[10]
  outcome: inactive
[2]
  outcome: inactive
[3]
  AC50: 26 µM (active)

## CCCCCCCCCCCCCCCCCC[N+](C)(C)Cc1ccccc1
[1]
  outcome: inactive

## NC(=NCCCCCCN=C(N)/N=C(\N)Nc1ccc(Cl)cc1)/N=C(\N)Nc1ccc(Cl)cc1
[1]
  AC50: 27.6 µM (active)

## CCCCC(CC)C(=O)O (stereo unspecified)
[4]
  outcome: inactive
